# Compound activity: PubChem BioAssay, National Center for Advancing Translational Sciences (NCATS)
# Shown are actives, neighbours in structure and some others; about 2.6% of the full set was active somewhere.
# Cruzain inh noDet: inhibitors of Trypanosoma cruzi cruzain without detergent | purified cruzain, Z-FR-AMC fluorescence, no detergent | Potency, µM, most hits filed as inhibitors | actives 2.3% (n = 200,000) | AID 1476; note: nearly all actives have a fitted effect of over 40% in size
# Target sequence (P25779 123-467 limits assumed): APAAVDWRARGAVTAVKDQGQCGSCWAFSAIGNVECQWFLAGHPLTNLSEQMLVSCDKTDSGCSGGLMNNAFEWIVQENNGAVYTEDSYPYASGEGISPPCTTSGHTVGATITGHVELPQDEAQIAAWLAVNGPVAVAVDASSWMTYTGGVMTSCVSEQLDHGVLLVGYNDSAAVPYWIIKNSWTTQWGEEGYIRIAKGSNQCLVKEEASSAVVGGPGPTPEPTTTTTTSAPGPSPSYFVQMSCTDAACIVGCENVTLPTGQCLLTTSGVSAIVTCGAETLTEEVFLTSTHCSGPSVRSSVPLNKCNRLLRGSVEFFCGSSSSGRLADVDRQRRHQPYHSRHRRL
#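 Detergent-free condition (0.00005% Triton X-100) in acetate buffer pH 5.5 with DTT. 1.5 nM enzyme and compound were pre-mixed 15 min, then 2 uM Z-FR-AMC substrate added; reaction progress from fluorescence change between first and third reads (60 s).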
# Cruzain Triton: cruzain (T. cruzi) inhibition with detergent; purified cruzain, Z-FR-AMC fluorescence, 0.01% Triton; Potency, µM, usual class: inhibitors; P25779; actives 0.43% (n = 200,000); note: nearly all actives have a fitted effect of over 40% in size
#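 In this qHTS format, compounds are incubated with 1.5 nM cruzain for 15 min at room temperature before 2 uM Z-FR-AMC is added. Release of AMC is followed at 360/450 nm, and progress is taken as the 60 s fluorescence difference.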
# A number is an active result; . = inactive; ? = inconclusive. Calls come from the whole dose curve; as a rule, active = well fitted curve in the direction sought with a large enough effect; inconclusive = small, poorly fitted or top-dose-only effect, or another doubt; inactive = no such curve, though single readings can be large; an effect the other way counts as inactive or inconclusive.
SMILES,Cruzain inh noDet,Cruzain Triton
COc1ccc(NC(=O)Cc2noc3ccc(C)cc23)cc1Cl,25.1µM,?
CC(C)c1ccc(S(=O)(=O)/N=C2/C=C(Sc3ncn[nH]3)C(=O)c3ccccc32)cc1,12.6µM,.
COc1ccc(NC(=O)c2sc3nc(C)c(C(=O)Nc4ccc(C)cc4C)c(-c4ccc(C)o4)c3c2N)cc1,.,.
CC1=CC(=O)C=C(C)C1=NOC(=O)/C=C\c1ccccc1,.,.
CCS(=O)(=O)NCc1ccc2[nH]c3c(c2c1)CCCC3,.,.
Cc1cc(NC(=O)COC(=O)c2cc3c(s2)CCC(C)C3)no1 (stereo unspecified),32µM,.
Cc1nc2cnc(N3CCN(C)CC3)nc2n(-c2ccccc2)c1=O,.,.
COc1ccccc1C(=O)N(Cc1nc(-c2cccc(C)c2)no1)C(C)C,.,.
CCc1nnc(NC(=O)c2ccc(Cl)c(S(=O)(=O)N3CCc4ccccc43)c2)s1,12.6µM,.
COc1ccc2nc(SCC(=O)N3CCCCCC3)c(C#N)cc2c1,.,.
CCN(Cc1ccccc1)c1ccc(/C=N/NS(=O)(=O)c2cccc([N+](=O)[O-])c2)cc1,25µM,.
O=C(CNC(=O)c1ccccc1Cl)OCc1cc(=O)n2ccsc2n1,13µM,25µM
CCCCn1c(CCNC(=O)CC)nc2ccccc21,.,.
O=C(COC(=O)c1c2c(nc3ccccc13)CCCCC2)NCc1ccc2c(c1)OCO2,.,.
Cc1nn(-c2ccccc2)c(N2CCCC2)c1/C=N/NC(=S)Nc1cc(C(F)(F)F)ccc1Cl,10µM,.
COc1ccc(/C=C(/CC(=O)NCc2ccc(Cl)cc2)c2nc3ccccc3s2)cc1,32µM,.
CCCCc1ccc(NC(=O)COc2ccc(C(=O)Nc3ccccc3OC)cc2)cc1,.,.
COc1ccc(Br)cc1-c1noc(-c2ccccc2F)n1,.,.
CNC(=O)NC(=O)C(C)OC(=O)c1c2c(nc3ccccc13)/C(=C/c1cccs1)CC2 (stereo unspecified),.,.
COC(=O)c1c(-c2cccs2)csc1NC(=O)COc1c(C)ccc(C)c1C,25µM,.
COc1ccc(-c2coc3ccc(OC4OC(COC(C)=O)C(OC(C)=O)C(OC(C)=O)C4OC(C)=O)c(OC(C)=O)c3c2=O)cc1 (stereo unspecified),?,.
CCOC(=O)c1sc2ccccc2c1S(=O)(=O)N1CCN(c2ccccc2)CC1,32µM,.
Oc1ccc2ccccc2c1CN(Cc1c(O)ccc2ccccc12)C1CCCCC1,.,.
Cc1cc(C)n(C(C[N+](=O)[O-])c2ccc(Cl)cc2)n1 (stereo unspecified),20µM,.
Cc1ccc(CNC(=O)c2sc3nc(-c4ccc(F)cc4)ccc3c2N)cc1,.,.
SMILES,Cruzain inh noDet,Cruzain Triton
COc1ccc(Cl)cc1NS(=O)(=O)c1cc(Cl)ccc1OC,.,.
COc1ccc2oc(=O)c(-c3nnc(-c4ccc(C)cc4)o3)cc2c1,.,.
N#CCOc1nc(N2CCCC2)nc(N2CCCC2)n1,.,.
Cn1cc(S(=O)(=O)N2CCCCCC2)cc1C(=O)NCc1ccc(Cl)cc1,.,.
COc1cccc(NC(=O)CSc2nc(C)c(Cc3ccccc3)c(=O)[nH]2)c1,.,.
CCOc1ccc2nc(N/C(N)=N/C(=S)Nc3cccc(C)c3)nc(C)c2c1,32µM,.
COc1ccc(-c2nc(-c3cccc(C)c3)[nH]c(=O)c2C#N)cc1,10µM,.
O[C@@H](c1cc(-c2ccc(Cl)cc2)nc2ccccc12)C1CCCCN1 (stereo partly specified),.,.
CCN1C(C(=O)c2ccccc2)=C(Nc2ccccc2C)c2ccccc2S1(=O)=O,?,.
Cc1ccc(NC2=C(C(=O)c3ccccc3)N(C)S(=O)(=O)c3ccccc32)cc1,20µM,.
Cn1c(=O)[nH]c(=O)c2c1nc1n(CCO)c(-c3ccccc3)cn21,.,.
O=C(Nc1cccc(NC(=O)c2ccc(-c3ccc(Br)cc3)o2)c1)c1ccccc1,5µM,.
O=S(=O)(O)C(c1ccccc1)[C@@H](O)c1ccccc1 (stereo partly specified),.,.
Nc1nc2c(c(=O)[nH]1)CN(c1ccc(S(N)(=O)=O)cc1)CN2,.,.
Cc1ccc(CNc2nc(-c3ccco3)nn2S(=O)(=O)c2ccc3ccccc3c2)cc1,?,.
CCc1ccc2c(c1)c(=O)c(C(=O)c1ccccc1)cn2CC(=O)Nc1ccc(C)c(Cl)c1,.,.
O=C(Nc1ccc(N2CCOCC2)c(Cl)c1)c1cc2ccccc2o1,.,.
COc1cccc(-c2nc(-c3ccccc3)[nH]c(=O)c2C#N)c1,.,.
Cc1ccc(C(=O)Nc2ccc(N3CCN(S(C)(=O)=O)CC3)cc2)cc1,16µM,.
Nc1ccn([C@H]2O[C@@H](COP(=O)(O)O)[C@@H](O)[C@H]2O)c(=O)n1,.,.
Cc1cc(Br)c(OCc2ccc(C(=O)N/N=C3\CC4CC=CC34)cc2)c(Br)c1 (stereo unspecified),20µM,.
Cc1cc2c(cc1C)CSC(c1c(O)ccc3ccccc13)SC2,?,.
O=C(Nc1ccc(Cl)c(-c2nc3cc(Cl)ccc3o2)c1)c1cc2ccccc2o1,?,.
O=C(/C=C/c1cccs1)c1ccc(NC(=O)c2cccc(Br)c2)cc1,16µM,.
OCCNc1nc(Nc2ccccc2)nc(Nc2ccccc2)n1,.,.
SMILES,Cruzain inh noDet,Cruzain Triton
CCc1ccc(-n2nc3ccc(NC(=O)COc4ccc(OC)cc4)cc3n2)cc1,.,.
Cc1ccc(NS(=O)(=O)c2cccc(C(=O)N/N=C/c3c(C)nn(-c4ccccc4)c3N3CCCC3)c2)c(C)c1,32µM,.
COc1ccccc1CCn1c(=O)c(-c2cccs2)nc2cncnc21,.,.
CCCCC/C=C\C/C=C\C/C=C\C/C=C\CCCC(=O)NCCCl,.,.
O=C(CNC(=O)/C(=C\c1ccc(F)cc1)NC(=O)c1ccccc1)OCc1ccccc1,?,18µM
COc1ccc(NC(=O)CCC(=O)c2ccc(-c3ccccc3)cc2)cc1,25µM,.
Nc1ccn([C@H]2O[C@H](CO)[C@@H]3[O][Sn]([c]4ccccc4)([c]4ccccc4)[O][C@H]32)c(=O)n1,.,.
O=C(C[C@H](c1ccccc1)c1c(O)c2ccccc2oc1=O)c1ccccc1,.,.
CNS(=O)(=O)c1cn(CC(=O)N2CCN(c3cccc(C)c3C)CC2)cc1S(=O)(=O)NC,.,.
COc1cccc(C(=O)NC2=NCCS2)c1,.,.
CC(=O)Nc1ccc(S(=O)(=O)N2CCN(c3ccc(C)c(C)c3)CC2)cc1,?,.
Cc1ccc2ncnc(NCCCN3CCOCC3)c2c1,.,.
O=c1c(-c2ccccc2)nc2cnc(Oc3ccccc3)nc2n1Cc1cccs1,?,.
COc1ccc(-n2cccc2/C=C2/NC(=O)N(c3cccc(Cl)c3)C2=O)cc1,10µM,.
O=C(/C=C/Nc1ccccc1F)c1ccc(Br)cc1,?,.
C#CC(C)(C)NS(=O)(=O)c1cc(-c2nnc(Nc3ccc(C)cc3)c3ccccc23)ccc1C,.,.
Nc1ccc2ncccc2c1,.,.
